Inhibition data for 15 compounds are collected here from PubChem BioAssay AID651610 (Broad Institute, 2012).

The structures appear in SMILES notation. “And” between values parts separate entries of the source, which are not always exact repeats. Equal entries are not always repeated. The whole screen tested about 360,000 compounds, of which about 3,900 (1.1%) were called active.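 Rule for the calls: active = mean replicate inhibition score of at least 50 and every replicate individually at or above 50; inconclusive = only one of the two criteria met; inactive = mean below 50 and not all replicates reaching 50.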 The full list was thinned out, with actives kept by preference.

This test can be described thus: inhibitors of HIV-1 Env-driven cell-cell fusion, primary screen, HeLa-JRFL effector, CEM21 target cells, luciferase (AID 651610).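 Note: 0% = plate neutral controls and 100% = maraviroc near 300 nM.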 As to conditions: stronger effect = higher value; at 12.3 µM unless noted.
Regarding `CCCCCCCCCCCCn1ccc(=N)cc1`, the inhibition is 69% (active).
With `CCOC(=O)[C@@H]1[C@@H]2NC(=O)N[C@@]1(C)Oc1ccccc12`, the inhibition was -2.84% [at 16.7 µM] (inactive) and -0.731% [at 16.7 µM] (inactive).
For `CCC(C)(O)C(=O)OC1C(=O)OC2CC3C(C)=CC(=O)C(O)C3(C)C3C4(O)OCC23C1C(C)C4O` (stereo not given), the inhibition was 75.7% (active).
The value for `C[C@H](CO)N1C[C@H](C)[C@H](CN(C)C(=O)Oc2ccc3ccccc3c2)OCc2cnnn2CCCC1=O` was -15.9% [at 16.7 µM] (inactive); that for `O=S(=O)(c1ccccc1)N1CCC2CCNC2C1` (stereo not given) was -11.9% (inactive).
The figure for `COC(=O)C[C@@H]1CC[C@@H]2NC[C@@H](O)COC[C@H]2O1` is -11.9% [at 16.7 µM] (inactive); for `CS(=O)(=O)N1CCC2CCNC2C1` (stereo not given) it is -7.16% (inactive).
With `CC(=O)C1(O)CCC2C3CCC4=C(Cl)C(=O)CCC4(C)C3CCC21C` (stereo not given), the inhibition was 16.9% (inactive).
The figure for `Cc1cc(N2CCNC[C@@H]2C)ccc1N1CC[C@H](O)C1` is 0.23% (inactive).
The value for `C[C@@H]1CN([C@H](C)CO)C(=O)CCCn2cc(nn2)CO[C@@H]1CN(C)C(=O)Oc1cccc2ccccc12` was 0.664% [at 16.7 µM] (inactive); that for `O=C(O)[C@@H]1[C@@H](CO)[C@@H]2Cn3c(ccc(-c4ccccc4F)c3=O)[C@H]1N2C(=O)c1cccnc1` was 1.12% [at 16.7 µM] (inactive).
The figure for `CC(C)(C)c1ccc(CN2C(=O)CN=C(c3ccccc3)c3ccccc32)cc1` is 86.8% (active); for `O=C(O)[C@H]1[C@H](CO)[C@H]2Cn3c(ccc(-c4ccccc4F)c3=O)[C@@H]1N2C(=O)c1cccnc1` it is -4.52% [at 16.7 µM] (inactive).
With `O=C1CC(=O)N(Cc2ccccc2)C(=O)N1CCCCCCN1C(=O)CC(=O)N(Cc2ccccc2)C1=O`, the inhibition is -2.61% (inactive).
For `O=C(c1ccccc1)C(O)(CN1CCCCC1)c1ccccc1` (stereo not given), the inhibition is 8.44% (inactive).

The inhibition is the drop in the measured response relative to a control, in per cent.
